Most compounds without a hit are left out; they make up all but 1.3% or so of the library.
MEP2 TOR yeast – yeast TOR pathway MEP2-GFP modulation; S. cerevisiae MEP2-GFP strain, flow cytometry GFP, 3 h; 100% = DMSO control level; GFP response vs DMSO, % at 10 µM; actives 0.51% (n = 330,000); AID 2016;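 active = GFP response versus DMSO above a set limit, roughly screen mean plus 3 SD, cut at about 180% in these data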;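 note: median GFP fluorescence of the barcode-gated MEP2-GFP cells per well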
CIT2 TOR yeast – modulators of TOR pathway CIT2-GFP in S. cerevisiae. AID 2029. S. cerevisiae CIT2-GFP strain, flow cytometry, 3 h; 100 means same as DMSO wells. GFP response vs DMSO, % at 10 µM. actives 0.065% (n = 320,000);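 active = GFP response relative to DMSO above a set limit, near the screen mean plus 3 SD, cut at about 150% in these data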;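 note: ratio of well median GFP fluorescence to mean of DMSO wells on the plate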
AGP1 TOR yeast – modulators of TOR pathway AGP1-GFP in S. cerevisiae | S. cerevisiae AGP1-GFP multiplex flow cytometry, 3 h; GFP as percent of DMSO wells | GFP response vs DMSO, % at 10 µM | actives 0.02% (n = 320,000) | AID 2066;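 active = GFP response relative to DMSO above a set limit, near screen average plus 3 SD, cut at about 150% in these data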;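 note: median GFP channel fluorescence of the gated AGP1 strain per well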
RPL19A TOR yeast – modulators of TOR pathway RPL19A-GFP in S. cerevisiae. S. cerevisiae RPL19A-GFP strain, flow cytometry, 3 h; stronger effect = lower value. percent response vs DMSO, % at 10 µM. actives 0.3% (n = 330,000);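 active = percent response vs DMSO below 50%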;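 note: median channel GFP fluorescence of the barcoded RPL19A-GFP strain; lower means less RPL19A-GFP as with rapamycin TOR inhibition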
LAP4 TOR yeast – modulators of TOR pathway LAP4-GFP in S. cerevisiae; S. cerevisiae LAP4-GFP multiplex, flow cytometry GFP, 3 h; median GFP as percent of DMSO wells; GFP response vs DMSO, % at 10 µM; actives 0.34% (n = 320,000); AID 2023;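 active = GFP response vs DMSO above a set limit, about the screen mean plus 3 SD, cut at about 150% in these data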
Efflux pump inh – antifungal efflux pump inhibition, Nile Red retention; S. cerevisiae Candida pump triplex; inhibition, % at 10 µM; actives 0.44% (n = 330,000);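 active = plate passing quality check with inhibition over a set limit, or well fluorescence over plate mean plus 4 SD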;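 note: Nile Red retained in pooled yeast measured as flow cytometry median fluorescence; higher means more Nile Red kept so more efflux inhibition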
LAP4 cherry2 – reconfirmed LAP4-GFP TOR pathway modulator in yeast; actives 20% (n = 590); GFP response vs DMSO, % at 10 µM; AID 2621; shares compounds with LAP4 TOR yeast; S. cerevisiae LAP4-GFP strain, flow cytometry GFP, 3 h;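 active = GFP signal as percent of the solvent control above about 150%, meaning raised reporter expression, limit read from the data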
MEP2-GFP pick2 – yeast MEP2-GFP modulation, second cherry pick. shares compounds with LAP4 TOR yeast. S. cerevisiae MEP2-GFP strain, flow cytometry GFP, 3 h. GFP response vs DMSO, % at 10 µM. actives 10% (n = 590). AID 2622;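 active = GFP signal above 150% of the solvent control wells, that is a rise of more than half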;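 note: median channel GFP fluorescence of all gated yeast cells per well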
RPL19A GFP CP2 – yeast RPL19A-GFP TOR reporter modulation, second cherry pick. S. cerevisiae RPL19A-GFP strain, flow cytometry GFP, 3 h; stronger effect = lower value; 100% means same as DMSO wells. shares compounds with LAP4 TOR yeast. GFP response vs DMSO, % at 10 µM. actives 3% (n = 590);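 active = under 65% GFP response relative to DMSO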;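 note: median GFP channel fluorescence per well over the all cells gate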
CIT2-GFP pick2 – yeast CIT2-GFP TOR reporter modulation, second cherry pick; shares compounds with LAP4 TOR yeast; S. cerevisiae CIT2-GFP strain, flow cytometry GFP, 3 h; DMSO control wells read 100%; GFP response vs DMSO, % at 10 µM; actives 8% (n = 590); AID 2624;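 active = GFP response vs DMSO above about 150%, limit read from the data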;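 note: median green fluorescence per well over all gated yeast cells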
AGP1-GFP pick2 – reconfirmed modulator of AGP1-GFP TOR reporter in yeast; S. cerevisiae AGP1-GFP strain, flow cytometry GFP, 3 h; 590 tested, under 10 active; percent response vs DMSO, % at 10 µM; shares compounds with LAP4 TOR yeast;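 active = over 150 percent of DMSO response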;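 note: median GFP channel fluorescence over all cells without mother daughter split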
Yeast autofluor – compound is autofluorescent in yeast s288c cells; shares compounds with LAP4 TOR yeast; S. cerevisiae s288c, 520 nm autofluorescence, flow cytometry, 3 h; stronger effect = higher value; zero means same as solvent-only cells; fluorescence change (kMESF span) at 33 µM; 610 tested, under 10 active;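 active = fluorescence span over the dose series, or activity score, above about 33, limit read from the data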
Yeast autofl DR – TOR screen hit shows autofluorescence in yeast s288c. AID 488829. S. cerevisiae s288c parental, compound autofluorescence, flow cytometry, 3 h. fluorescence change (span) at 33 µM. shares compounds with LAP4 TOR yeast. 110 tested, under 10 active;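 active = fluorescence change span, or the activity score built from it, above 25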
TORC1 bypass – stops wildtype yeast growth while TORC1 bypass cells still grow; shares compounds with LAP4 TOR yeast; S. cerevisiae BY4741 spot growth rating, 48-72 h; stronger effect = lower value; growth rating (0-3) at 30 µM; 120 tested, under 10 active; AID 504456;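 active = growth rating at most 1 for wild type yeast while the TORC1 bypass strain still grows fully, rated 3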
Numbers stand for hits; [ ] = dose if it differs, or a comment.

For Cc1cc(N2CCN(S(=O)(=O)c3ccc(Br)cc3)CC2)n2ncnc2n1 the results were MEP2 TOR yeast inactive, CIT2 TOR yeast inactive, AGP1 TOR yeast inactive, RPL19A TOR yeast inactive, LAP4 TOR yeast inactive, Efflux pump inh inactive, LAP4 cherry2 inactive, MEP2-GFP pick2 inactive, RPL19A GFP CP2 inactive, CIT2-GFP pick2 inactive and AGP1-GFP pick2 inactive.
For COc1ccc2c(c1)[C@H]1[C@H](CO2)[C@H](c2ccccc2)[C@]2(C)C(=O)Nc3cc(Cl)ccc3C(=O)N12 the results were MEP2 TOR yeast inactive, CIT2 TOR yeast inactive, AGP1 TOR yeast inactive, RPL19A TOR yeast inactive, LAP4 TOR yeast inactive and Efflux pump inh inactive.
Cc1cc(=O)n2c3c(sc2n1)C(=O)N(Cc1ccccc1)C3=O was read as MEP2 TOR yeast inactive, CIT2 TOR yeast inactive, AGP1 TOR yeast inactive, RPL19A TOR yeast inactive, LAP4 TOR yeast 194.4, Efflux pump inh inactive and Yeast autofluor inactive.
Screening CCC(=O)Oc1oc(-c2ccccc2)nc1C=Nc1ccccc1OC returned MEP2 TOR yeast inactive, CIT2 TOR yeast inactive, AGP1 TOR yeast inactive, RPL19A TOR yeast inactive, LAP4 TOR yeast inactive, Efflux pump inh inactive and Yeast autofluor inactive.
`O=C1c2cccc3cccc(c23)N1Cc1cccc(F)c1` gave MEP2 TOR yeast inactive, CIT2 TOR yeast inactive, AGP1 TOR yeast inactive, RPL19A TOR yeast inactive, LAP4 TOR yeast inactive and Efflux pump inh inactive.
Screening C[C@H](CO)N1C[C@H](C)[C@@H](CN(C)Cc2ccncc2)Oc2c(NS(=O)(=O)c3cn(C)cn3)cccc2C1=O returned MEP2 TOR yeast inactive, CIT2 TOR yeast inactive, AGP1 TOR yeast inactive, RPL19A TOR yeast inactive, LAP4 TOR yeast inactive and Efflux pump inh inactive.
For CCCOc1ccc(CNC(=O)c2ccc3nc(N4CCOCC4)sc3c2)cc1 the results were MEP2 TOR yeast inactive, CIT2 TOR yeast inactive, AGP1 TOR yeast inactive, RPL19A TOR yeast inactive, LAP4 TOR yeast inactive and Efflux pump inh inactive.
Screening COc1ccc2[nH]c(C(=O)O)c(CCN3C(=O)c4cccc([N+](=O)[O-])c4C3=O)c2c1 returned MEP2 TOR yeast inactive, CIT2 TOR yeast inactive, AGP1 TOR yeast inactive, RPL19A TOR yeast inactive, LAP4 TOR yeast inactive, Efflux pump inh inactive, LAP4 cherry2 inactive, MEP2-GFP pick2 inactive, RPL19A GFP CP2 inactive, CIT2-GFP pick2 inactive and AGP1-GFP pick2 inactive.
For CCn1c(=O)c([N+](=O)[O-])c(NCc2ccco2)c2ccccc21 the results were MEP2 TOR yeast inactive, CIT2 TOR yeast inactive, AGP1 TOR yeast inactive, RPL19A TOR yeast inactive, LAP4 TOR yeast 201.1[may fluoresce green], Efflux pump inh inactive, LAP4 cherry2 inactive, MEP2-GFP pick2 inactive, RPL19A GFP CP2 inactive, CIT2-GFP pick2 inactive and AGP1-GFP pick2 inactive.
For COc1ccccc1/C=C/C=C1N=C(/C=C/c2ccc(Cl)cc2)OC/1=O the results were MEP2 TOR yeast inactive, CIT2 TOR yeast inactive, AGP1 TOR yeast inactive, RPL19A TOR yeast inactive, LAP4 TOR yeast inactive and Efflux pump inh inactive.
O=C1OCCC1Sc1nnc(-c2ccc(Br)cc2)o1 (stereo not given) was read as MEP2 TOR yeast inactive, CIT2 TOR yeast inactive, AGP1 TOR yeast inactive, RPL19A TOR yeast inactive, LAP4 TOR yeast inactive, Efflux pump inh inactive, LAP4 cherry2 inactive, MEP2-GFP pick2 inactive, RPL19A GFP CP2 inactive, CIT2-GFP pick2 inactive and AGP1-GFP pick2 inactive.
Screening O=C(Nc1nnc(SCC(=O)N2CCOCC2)s1)C1CC(=O)N(c2ccccc2)C1 (stereo not given) returned MEP2 TOR yeast inactive, CIT2 TOR yeast inactive, AGP1 TOR yeast inactive, RPL19A TOR yeast inactive, LAP4 TOR yeast inactive and Efflux pump inh inactive.
For Cc1ccsc1/C=N/Nc1ncc(Cl)cc1Cl the results were MEP2 TOR yeast inactive, CIT2 TOR yeast inactive, AGP1 TOR yeast inactive, LAP4 TOR yeast 300, Efflux pump inh inactive and Yeast autofluor inactive.
Screening O=C(O)c1ccc2c(c1)C(=O)/C(=C/c1ccccc1)C2=O returned MEP2 TOR yeast inactive, CIT2 TOR yeast inactive, AGP1 TOR yeast inactive, RPL19A TOR yeast inactive, LAP4 TOR yeast inactive, Efflux pump inh inactive, LAP4 cherry2 inactive, MEP2-GFP pick2 inactive, RPL19A GFP CP2 inactive, CIT2-GFP pick2 inactive, AGP1-GFP pick2 inactive and Yeast autofluor inactive.
`COc1ccc(Br)cc1CN1CCN(C(=O)c2ccco2)CC1` gave MEP2 TOR yeast inactive, CIT2 TOR yeast inactive, AGP1 TOR yeast inactive, RPL19A TOR yeast inactive, LAP4 TOR yeast inactive and Efflux pump inh inactive.
Screening CCOc1ccc(C(C)=O)cc1N1C(=O)C2C3C=CC(O3)C2C1=O (stereo not given) returned MEP2 TOR yeast inactive, CIT2 TOR yeast inactive, AGP1 TOR yeast inactive, RPL19A TOR yeast inactive, LAP4 TOR yeast 203.4, Efflux pump inh inactive and Yeast autofluor inactive.
For COc1ccc(N=Nc2ccc(O)c3ncccc23)cc1 the results were MEP2 TOR yeast inactive, CIT2 TOR yeast inactive, AGP1 TOR yeast inactive, RPL19A TOR yeast inactive, LAP4 TOR yeast 215, Efflux pump inh inactive and Yeast autofluor inactive.
CCN(CC)C(=O)Cn1c(=O)n(CCC(=O)Nc2ccc(F)cc2)c(=O)c2sccc21 was read as MEP2 TOR yeast inactive, CIT2 TOR yeast inactive, AGP1 TOR yeast inactive, RPL19A TOR yeast inactive, LAP4 TOR yeast inactive and Efflux pump inh inactive.

Bioassay records: PubChem BioAssay, NMMLSC
